Screening data as filed in PubChem BioAssay.
BAZ2B inh: blocks human BAZ2B | 360,000 tested, 4.4% active | Potency, µM (series often up to 114 µM), for inactives: at the top dose activity change, negative = inhibition, most hits filed as inhibitors | AID 504333 | AlphaScreen BAZ2B-H3K14Ac peptide displacement | Q9UIF8; further: on the % scale 0 is the no-effect control and ±100 the full control effect; nearly all actives have a fitted effect of over 60% in size
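AlphaScreen displacement: compounds (up to 110uM) incubated 30 min at room temperature with a preformed 50 nM BAZ2B/50 nM biotinylated H3K14Ac peptide complex in PBS pH 7.4 with Tween-20. Donor and acceptor beads at 10 ug/mL final added, 20 min light-protected before reading.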
PLK1 PBD inh: blocks phosphopeptide binding to human PLK1 polo-box domain; P53350; Plk1 PBD binding of FITC phosphopeptide, fluorescence polarization; Potency, µM, inactives show max response, negative = inhibition, usual class: inhibitors; 360,000 tested, 2.8% active; AID 720504; further: series mostly up to about 57 µM; on the % scale 0 is the no-effect control and ±100 the full control effect; nearly all actives have a fitted effect of over 65% in size
JMJD2A Tudor: JMJD2A Tudor domain (human) inhibition. AlphaScreen JMJD2A-Tudor / H3K4me3 peptide binding. O75164. 390,000 tested, 4.4% active. Potency, µM (highest dose often 114 µM), without a hit: at the highest dose activity change, negative = inhibition, most hits filed as inhibitors; further: on the % scale 0 is the no-effect control and ±100 the full control effect; nearly all actives have a fitted effect of over 50% in size
HP1b chromo inh: blocks HP1-beta chromodomain binding to methylated histone tails; P83916; AlphaScreen HP1-beta / biotin-H3K9me3 peptide binding; Potency, µM (top dose mostly 114 µM), inactives show top-dose activity change, negative = inhibition, hits mostly inhibitors; 390,000 tested, 0.56% active; further: nearly all actives have a fitted effect of over 70% in size
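AlphaScreen: HP1-beta (50 nM) preformed 30 min with biotin-H3(1-18)K9me3 peptide (50 nM) in PBS pH 7.4, 0.01% Tween-20. Compound added for 30 min at RT, then streptavidin donor/nickel chelate acceptor beads (10 ug/mL) for 30 min.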
Sfp inh: inhibitors of Bacillus subtilis Sfp phosphopantetheinyl transferase. Q9F4F7. Biochemical Sfp PPTase activity, qHTS. Potency, µM, without a hit: largest response in the series, negative = inhibition, usual class: inhibitors. 310,000 tested, 3.5% active;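 further: the enzyme is Sfp with the accession as filed and its product quenches rhodamine fluorescence; 0% = enzyme reaction without inhibitor and -100% = no enzyme wells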
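Buffer: 50 mM Hepes-Na pH 7.6, 10 mM MgCl2, 0.01% Nonidet P-40, 0.01% BSA. Enzyme 15 nM, pre-exposed to compound 15 min; substrates then added and fluorescence change tracked over 30 min.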
G9a block: inhibitors of human histone lysine methyltransferase G9a; Q96KQ7; G9a H3K9 monomethylation, AlphaScreen, 2 h; Potency, µM (highest dose often 102 µM), for inactives: at the top dose activity, negative = inhibition, hits mostly inhibitors; 350,000 tested, 8.8% active; further: on the % scale 0 is the no-effect control and ±100 the full control effect; nearly all actives have a fitted effect of over 75% in size
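Signal arises when biotinylated H3K9 peptide, once monomethylated, bridges streptavidin donor and antibody-captured acceptor beads. Enzyme at 20 nM was preincubated 15 min with test compounds; peptide 500 nM and SAM 20 uM then reacted for 2 h.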
An asterisk follows results filed as active; ? = inconclusive; . = no result given; [ ] = remark or other dose. A selection: hits, their analogues and other compounds. The true share with any hit is near 12%. The call rests on the fitted dose curve; in most records, active means well fitted curve in the direction sought with a large enough effect; inconclusive means small, poorly fitted or top-dose-only effect, or another doubt; inactive means no such curve, though single readings can be large; an effect the other way counts as inactive or inconclusive. Potency means the concentration at half of the fitted maximal effect.

SMILES	BAZ2B inh	PLK1 PBD inh	JMJD2A Tudor	HP1b chromo inh	Sfp inh	G9a block
CCC(=O)n1nc(-c2cccnc2)nc1NCc1cccs1	4%	-11%	-10%	12%	12%	?
O=C(Nc1cc(S(=O)(=O)N2CCCCC2)ccc1N1CCCCC1)C1CC1	-38%	-7%	-22%	12%	1%	-9%[59 µM]
Nc1nc(CN2CCN(c3ccc(F)cc3)CC2)nc(N2CCCc3ccccc32)n1	-64%	-4%	50µM*	-9%	4%	40µM*
Cc1cc(-c2csc(N)n2)c(C)n1CCc1ccccc1	45µM*	?	45µM*	-18%	45µM*	?
O=C(O)c1ccc(COc2ccccc2/C=C2\NC(=O)N(Cc3ccccc3F)C2=O)cc1	-23%	27µM*	40µM*	?	?	?
COc1ccc(C)cc1NC(=O)CNC(=O)[C@@H]1Cc2ccccc2CN1	-6%[57.1 µM]	-6%	-12%	29%	-3%	45µM*
Cc1ccc(NS(=O)(=O)c2cc([N+](=O)[O-])ccc2NNC(=S)Nc2cccc(Cl)c2)c(C)c1	20µM*	?	?	?	7.9µM*	16µM*
CCCCn1c(N)c(N(CCC(C)C)C(=O)CSc2nnc3ccccn23)c(=O)[nH]c1=O	7%	-7%	-1%	35%	19%	2%[2.33 µM]
O=S(NCc1ccccc1)C12CC3CC(CC(C3)C1)C2 (centres undefined)	8%	-26%	-14%	18%	18%	-26%[12.7 µM]
CCOC(=O)c1cc2c(ccn2C)n1CC(=O)N1CCC(Cc2ccccc2)CC1	25µM*	-9%	35µM*	?	-15%	40µM*
